Experimental findings from ChEMBL document CHEMBL1961873, “Compounds: GSK PKIS; Assays: Nanosyn kinase panel” (2012) are described below.

What is called inhibition is the drop in the measured response relative to a control, in per cent.
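Also: values are mean percent inhibition of PAK2.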

In this assay the target is Serine/threonine-protein kinase PAK 2 (Homo sapiens) (UniProt Q13177). Particulars: at 0.1 µM.
Chain of Serine/threonine-protein kinase PAK 2 (Homo sapiens) (Q13177 whole entry): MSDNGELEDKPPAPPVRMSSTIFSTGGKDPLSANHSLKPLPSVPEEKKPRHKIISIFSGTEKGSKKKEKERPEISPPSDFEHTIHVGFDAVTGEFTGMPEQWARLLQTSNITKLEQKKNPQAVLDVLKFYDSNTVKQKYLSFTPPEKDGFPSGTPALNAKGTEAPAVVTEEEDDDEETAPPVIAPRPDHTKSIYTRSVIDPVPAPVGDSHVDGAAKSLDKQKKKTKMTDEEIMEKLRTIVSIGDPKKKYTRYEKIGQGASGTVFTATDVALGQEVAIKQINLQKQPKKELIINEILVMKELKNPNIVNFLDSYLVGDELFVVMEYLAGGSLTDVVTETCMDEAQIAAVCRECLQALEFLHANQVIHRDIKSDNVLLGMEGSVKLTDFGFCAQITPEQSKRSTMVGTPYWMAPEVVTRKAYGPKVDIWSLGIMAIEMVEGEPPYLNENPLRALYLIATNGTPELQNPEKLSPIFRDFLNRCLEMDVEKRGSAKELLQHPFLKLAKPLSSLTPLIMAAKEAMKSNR
As for `c1ccc(COc2ccc(Nc3ncnc4ccc(-c5ccco5)cc34)cc2)cc1`, the inhibition is -0.79%.

As to `COc1ccc2c(-c3ccnc(Nc4cccc(OC(F)(F)F)c4)n3)cnn2n1`, the inhibition was 4.37%.

Regarding `CN1CCC(n2cnc(-c3ccc(F)cc3)c2-c2ccnc(N)n2)CC1`, the inhibition was 0.07%.

Take `COc1ccc(-c2cc(-c3c[nH]nc3-c3ccccn3)ccn2)cc1`: the inhibition amounted to 2.66%. Take `Cc1cccc(Nc2ncc(-c3ccccc3)o2)c1`: the inhibition worked out at 0.94%.

In the case of `COC(=O)c1sc(-n2cnc3cc(OC)c(OC)cc32)cc1OCc1ccccc1C(F)(F)F`, the inhibition came to 1.91%.

As to `N#Cc1c(NC(=O)CN2CCOCC2)sc2c1CCCC2`, the inhibition amounted to 1.25%. Consider `COc1ccc(-c2cc3c(N)ncnc3o2)cc1`, for which the inhibition was -2.02%. Consider `N#Cc1c(NC(=O)c2ccc(F)cc2)sc2c1CCCC2`, for which the inhibition amounted to 0.64%.

In the case of `Cc1ccc2c(-c3ccnc(Nc4ccccc4)n3)c(-c3ccc(F)cc3)nn2n1`, the inhibition came to 2.41%.

Take `CNC(=O)c1cc(-c2ccc(F)cc2)cc(-c2ccc(S(=O)(=O)N3CCCC3)cc2)c1N`: the inhibition was 1.46%.

Consider `Cc1ccc(O)cc1Nc1ccnc2cc(-c3ccccn3)ccc12`, for which the inhibition was 3.37%. As to `CCc1nn2ncccc2c1-c1ccnc(NC2CC2)n1`, the inhibition turned out to be 1.85%.

Take `CCCN1CCC(c2ccc(Nc3nc(Nc4cc(F)ccc4C(N)=O)c4cc[nH]c4n3)c(OC)c2)CC1`: the inhibition was 1.19%. Turning to `Fc1ccc(-c2nn3ccccc3c2-c2ccncc2)cc1`, the inhibition was -0.13%. Regarding `O=C(O[C@H]1CN[C@H](C#Cc2cc3ncnc(Nc4ccc(Cc5ccccc5)cc4)c3s2)C1)N1CCOCC1`, the inhibition worked out at 0.85%. For `COc1ccc(-c2nn3ncccc3c2-c2ccnc(Nc3ccc4c(c3)OCCO4)n2)cc1`, the inhibition was -0.29%. For `CN(C)CCOc1ccc(-c2nc(-c3ccncc3)c(-c3ccc4c(c3)CC/C4=N\O)[nH]2)cc1`, the inhibition was 2.66%. The same measure for `CCN1CCC(CC(=O)Nc2n[nH]c3nnc(-c4cccc(F)c4F)cc23)CC1`: 2.09%; for `COc1cccc(-c2c[nH]c3c(N/N=C/c4ccncc4)ncnc23)c1`: 0.94%; for `Fc1ccc(-c2nn3ncccc3c2-c2ccnc(Nc3ccc4c(c3)OCCO4)n2)cc1`: 1.46%. To `COc1cc(Nc2nccc(Nc3ccc4c(C)n[nH]c4c3)n2)cc(OC)c1OC` belongs 0.97%; to `CC(C)COC(=O)c1ccc2c(c1)/C(=C/Nc1ccc(S(N)(=O)=O)cc1)C(=O)N2`, -2.84%.

As to `NS(=O)(=O)c1ccc(N/N=C2\C(=O)Nc3ccc4ncccc4c32)cc1`, the inhibition came out at 1.04%. To `COc1cc(N2CCN(C(C)C)CC2)ccc1Nc1nc(Nc2ccc(F)cc2C(N)=O)c2cc[nH]c2n1` belongs 0.48%; to `CCn1c(-c2nonc2N)nc2c(C#CC(C)(C)O)ncc(OC3CCNCC3)c21`, 1.98%; to `CNC(=O)c1cccc(C#Cc2cncnc2Nc2ccc(OCc3cccc(F)c3)c(Cl)c2)c1`, 0.68%. `Fc1cccc(COc2ccc(Nc3ncnc4sc(-c5ccco5)cc34)cc2Cl)c1`: the inhibition was determined as 1.79%. As to `c1ccc(-c2nc3n(c2-c2ccc4c(c2)OCO4)CCC3)nc1`, the inhibition was -0.09%. The same measure for `O=S(=O)(CCNCc1ccc(-c2ccc3ncnc(Nc4ccc(OCc5cccc(F)c5)c(Cl)c4)c3c2)o1)c1ccccc1`: 2.7%; for `COc1cc(/C=N/Nc2ncnc3[nH]ncc23)ccc1O`: 2.22%; for `CS(=O)(=O)CCNCc1coc(-c2ccc3ncnc(Nc4ccc(OCc5ccccc5)cc4)c3c2)c1`: 0.82%.

With `COc1cc2c(cc1Nc1nc(Nc3ccsc3C(N)=O)c3cc[nH]c3n1)N(C(=O)CN(C)C)CCC2(C)C`, the inhibition stood at 2.44%.
